Results on 13 molecules are retold here after PubChem BioAssay.

SMILES strings stand for the structures. Calls of active or inactive are those of the source.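 The calls were made as follows, unless noted: active = compounds whose cell count with miR-34 switched on is under 0.7 times the count with it off; inactive = the rest.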

A short description of assay [1]: viability loss with induced miR-34 in A549 – imaging, A549 dox-inducible miR-34, nuclei and caspase counts, primary screen (AID 1347080). Also: test concentration not given here. The note with it: A549 miR-34 inducible, Hoechst nuclei count, 48 h.
Assay [2] is described as follows: MELAS cybrid and Rieske KO viability enhancers – cell-based, MELAS cybrids, Rieske KO mouse fibroblasts, CellTiter-Glo, primary screen (AID 1508586;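 active = mean z-score across replicates of 1.96 or higher in either the MELAS or the Rieske mutant cell line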;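 also: test concentration not given here; z relative to plate mean and SD of compound and empty wells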). The settings on record: low glucose. (Cellular ATP, detected with luciferase, serves as a proxy for viable cell number.)
A short description of assay [3]: galactose survival enhancers in mitochondrial complex I cybrids – cell-based, galactose medium, ATP luminescence, primary screen (AID 1645843;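 active = z-score of at least 1.8 in each of two replicates, scored against plate mean and spread of sample wells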;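 also: positive z means more ATP and so rescue of galactose-driven cybrid death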). The settings on record: complex I mutant cybrid cells, 72 h, stronger effect = higher value.
Setting [4] is: stronger effect = lower value, cell number ratio, induced over uninduced.
Setting [5] is: measured here: relative caspase fold change +Dox/-Dox.
Setting [6] is: measured here: total cells with miR-34 induction, stronger effect = lower value.
Setting [7] is: measured here: total cells without miR-34 induction.
Where [8] appears, read: MELAS cybrid survival, CellTiter-Glo 48 h, stronger effect = higher value.
[9] abbreviates: Rieske KO mouse fibroblast survival, CellTiter-Glo 72 h.

For `Cc1nn(C)cc1-c1ccnc(NCC(C)Oc2cccnc2)n1` (stereo unspecified), the fold change was 0.898 (inactive) in assay [1] (setting [4]) and 1.28 in assay [1] (setting [5]). Further, the cell count in assay [1] (setting [6]) was found to be 8650; in assay [1] (setting [7]) it was 9640. In addition, the results for the z-score in assay [2] (setting [8]), in assay [2] (setting [9]) and in assay [3] were -0.961 (inactive), 0.57 and -0.525 (inactive), respectively.

In the case of `CSc1n[nH]c(-c2ccc(Cl)cc2)n1`, the figures for the fold change in assay [1] (setting [4]) and in assay [1] (setting [5]) were 0.939 (inactive) and 0.52, respectively. Moreover, the cell count in assay [1] (setting [6]) came out at 8540; in assay [1] (setting [7]) it was 9100. The figures for the z-score in assay [2] (setting [8]), in assay [2] (setting [9]) and in assay [3] were 1.97 (active), -0.569 and 0.11 (inactive), respectively.

As to `CC(C)C(=O)N1CCC(CNC(=O)c2ccno2)CC1`, the fold change in assay [1] (setting [4]) is 0.927 (inactive); in assay [1] (setting [5]) it was 0.833. The cell count in assay [1] (setting [6]) is 9650; in assay [1] (setting [7]), 10400. Further, the z-score in assay [2] (setting [8]) was 0.208 (inactive); in assay [2] (setting [9]), 0.293; in assay [3], -0.57 (inactive).

Consider `Cc1ccc2c(-c3ncnc4scc(C)c34)cccc2n1`, for which the fold change is 0.882 (inactive) in assay [1] (setting [4]) and 1.37 in assay [1] (setting [5]). Moreover, the cell count in assay [1] (setting [6]) was 6650; in assay [1] (setting [7]) it was 7540. In addition, the z-score is -0.275 (inactive) in assay [2] (setting [8]), -0.173 in assay [2] (setting [9]) and 2.45 (inactive) in assay [3].

Turning to `Cn1nc(C(C)(C)C)cc1NC(=O)Nc1ccc(Cl)cc1`, the fold change is 0.806 (inactive) in assay [1] (setting [4]) and 1.05 in assay [1] (setting [5]). Further, the values for the cell count in assay [1] (setting [6]) and in assay [1] (setting [7]) were 7030 and 8720, respectively. In addition, the z-score was 1.19 (inactive) in assay [2] (setting [8]), -0.375 in assay [2] (setting [9]) and 0.155 (inactive) in assay [3].

For the molecule `O=C(O)c1cc(Br)ccc1NS(=O)(=O)c1ccc(Cl)cc1`, the fold change was 0.854 (inactive) in assay [1] (setting [4]) and 0.75 in assay [1] (setting [5]). The cell count in assay [1] (setting [6]) was determined as 8540; in assay [1] (setting [7]) it was 10000. The z-score in assay [2] (setting [8]) is -0.163 (inactive); in assay [2] (setting [9]) it was -0.343; in assay [3] it was 0.495 (inactive).

In the case of `CC(=O)Nc1nc2c(s1)C(=O)NCCC2`, the fold change in assay [1] (setting [4]) was 0.907 (inactive); in assay [1] (setting [5]) it was 0.479. For the same molecule, the cell count is 8770 in assay [1] (setting [6]) and 9670 in assay [1] (setting [7]). The z-score is 0.0141 (inactive) in assay [2] (setting [8]), -0.403 in assay [2] (setting [9]) and 0.685 (inactive) in assay [3].

In the case of `NC(=O)c1c(NC(=O)C2CC2)sc2c1CCCC2`, the fold change in assay [1] (setting [4]) was 0.825 (inactive); in assay [1] (setting [5]), 0.622. The figures for the cell count in assay [1] (setting [6]) and in assay [1] (setting [7]) were 7330 and 8890, respectively. Also, the z-score in assay [2] (setting [8]) is -0.327 (inactive); in assay [2] (setting [9]) it was 0.409; in assay [3] it was 0.65 (inactive).

Turning to `CNC(=O)c1ccccc1-c1cccc2ccccc12`, the fold change in assay [1] (setting [4]) was 0.918 (inactive); in assay [1] (setting [5]), 0.701. The cell count in assay [1] (setting [6]) stood at 8250; in assay [1] (setting [7]), 8980. Besides, the figures for the z-score in assay [2] (setting [8]), in assay [2] (setting [9]) and in assay [3] were -0.403 (inactive), -0.242 and -0.535 (inactive), respectively.

In the case of `Cn1nc(-c2cccnc2)c2[nH]c(-c3ccccc3OC(F)F)nc21`, the figures for the fold change in assay [1] (setting [4]) and in assay [1] (setting [5]) were 0.875 (inactive) and 0.925, respectively. For the same molecule, the figures for the cell count in assay [1] (setting [6]) and in assay [1] (setting [7]) were 6510 and 7440, respectively. Further, the z-score was -1.45 (inactive) in assay [2] (setting [8]), 0.404 in assay [2] (setting [9]) and 0.095 (inactive) in assay [3].

Consider `CCNC(=O)c1cccnc1N1CCN(c2ccc(C)cc2C)CC1`, for which the figures for the fold change in assay [1] (setting [4]) and in assay [1] (setting [5]) were 0.919 (inactive) and 1.12, respectively. Further, the results for the cell count in assay [1] (setting [6]) and in assay [1] (setting [7]) were 6880 and 7490, respectively. Also, the z-score in assay [2] (setting [8]) is -0.459 (inactive); in assay [2] (setting [9]), 0.378; in assay [3], -0.485 (inactive).

Take `Cc1cc(-c2cccc(OC(C)C)c2)nc(N)n1`: the fold change in assay [1] (setting [4]) was 0.871 (inactive); in assay [1] (setting [5]), 1.62. In addition, the cell count in assay [1] (setting [6]) came out at 7710; in assay [1] (setting [7]) it was 8860. The z-score in assay [2] (setting [8]) was -1.21 (inactive); in assay [2] (setting [9]), 0.889; in assay [3] it was -0.56 (inactive).

As to `O=C(O)c1ccc(O)cc1O`, the fold change was 0.891 (inactive) in assay [1] (setting [4]) and 0.246 in assay [1] (setting [5]). Further, the cell count worked out at 8740 in assay [1] (setting [6]) and 9810 in assay [1] (setting [7]). The z-score is -0.11 (inactive) in assay [2] (setting [8]), -0.1 in assay [2] (setting [9]) and 0.565 (inactive) in assay [3].
